SMILES strings stand for the structures. About 83,000 compounds went through this panel and 20% of them were active in at least one assay; those are over-represented in the sample as a whole.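 Single-dose data. Exposure time 48 hours. Values below 10 considered active.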 Calls of active or inactive are those of the source.

The test system of this experiment is NCI/ADR-RES ovarian. Put plainly: NCI-60 one-dose screen, 48 h (100 = growth as untreated, 0 = no growth, -100 = all killed). Particulars: 10 µM unless noted.
Regarding `Cc1ccc2c(C3C(C#N)=C(N)Oc4cc5ccccc5cc43)cc(=O)oc2c1` (stereo not given), the growth is 11.8% (inactive).
`Oc1ccc(Cl)cc1Sc1cc(Cl)ccc1O`: the growth was 101% (inactive).
Regarding `CCc1cccc(-c2ccccc2)c1`, the growth is 111% (inactive).
For the compound `CCCCNc1cc(C(=O)O)cc(S(N)(=O)=O)c1Oc1ccccc1`, the growth is 99.1% (inactive).
As to `CC(C)Cn1cnc2c3ccccc3nc(NCn3nc(-c4cc(Cl)cc(Cl)c4Cl)oc3=S)c21`, the growth is 66.4% (inactive).
In the case of `Clc1ccc2c(c1)nnn1c3ncccc3c(Br)c21` it was 85.8% (inactive).
The figure for `Cc1ccc(-c2nc3c(N=Nc4ccc(S(N)(=O)=O)cc4)c(N)nn3c(N)c2C#N)cc1` is 99.9% (inactive); for `O=C(C[n+]1ccccc1Cl)c1ccc2c(c1)CCCC2` it is 109% (inactive); for `COc1ccc(C2CC(c3cc(Cl)c(C)cc3OC)=NN2c2ccc(S(N)(=O)=O)cc2)cc1OC` (stereo not given) it is 77.2% (inactive).
For the compound `CCN(CC)c1ccc(C2CC(c3cc(OC)c(OC)c(OC)c3)=NN2)cc1` (stereo not given), the growth is -37% (active).
In the case of `COC(=O)CCCNS(=O)(=O)c1cc(C(=O)Nc2ccc(NC(=O)c3cc(S(=O)(=O)NCCCC(=O)OC)c(O)c(O)c3O)cc2)c(O)c(O)c1O` it was 94.2% (inactive); in that of `CC(NCCC(c1ccccc1)c1ccccc1)c1ccccc1` (stereo not given), 79.1% (inactive); in that of `CC/C(=C(\CC)c1ccc(OCCN(CC)CC)cc1)c1ccc(OCCN(CC)CC)cc1`, 57.6% (inactive).
The figure for `Cc1ccc(N(CC2=NCCN2)c2cccc(O)c2)cc1` is 104% (inactive); for `COc1ccc(C[C@H](N)C(=O)N[C@@H]2[C@@H](CO)OC(n3cnc4c(N(C)C)ncnc43)[C@@H]2O)cc1` (stereo not given in full) it is 93.4% (inactive).

(Values after PubChem BioAssay (NCI).)
